This passage reports outcome results from PubChem BioAssay (EPA / NIEHS).

The source made the active and inactive calls. Rule for the calls: active = hit-call score of the fitted dose curve at least 0.9, where 1 is the maximum; inactive = score below 0.9.

This assay can be described thus: APR_HepG2_MitoMembPot_72hr: Apredica 72-hour HepG2 Assay for Mitochondrial Membrane Potential (AID 2282917). The note with it: imaging, actives raise or lower the signal. How it is done:
APR_HepG2_72hr is a cell-based, multiplexed-readout assay that uses HepG2, a human liver cell line, with measurements taken at 72 hours after chemical dosing in a 384-well plate.APR_HepG2_MitoMembPot_72hr is one of 10 assay component(s) measured or calculated from the APR_HepG2_72hr assay. It is designed to make measurements of dye binding, a form of membrane potential reporter, as detected with fluorescence intensity signals by HCS Fluorescent Imaging technology.Data from the assay component APR_HepG2_MitoMembPot_72hr was analyzed into 1 assay endpoint. This assay endpoint, APR_HepG2_MitoMembPot_72hr, was analyzed with bidirectional fitting relative to DMSO as the negative control and baseline of activity. Using a type of membrane potential reporter, gain or loss-of-signal activity can be used to understand changes in the signaling. Furthermore, this assay endpoint can be referred to as a primary readout, because this assay has produced multiple assay endpoints where this one serves a signaling function. To generalize the intended target to other relatable targets, this assay endpoint is annotated to the cell morphology intended target family, where the subfamily is organelle conformation.
Cells were treated with dimethyl sulfoxide (DMSO) as a solvent control at a final concentration of 0.5% v/v or with compounds in DMSO with a resulting final DMSO concentration of 0.5% v/v. Compound treatment was done at concentrations of 0.39, 0.78, 1.56, 3.12, 6.24, 12.5, 25, 50, 100, and 200 uM in duplicate on each plate. Cells were treated with compounds for 1, 24, or 72 hr. Carbonyl […] m-chloro-phenylhydrazone (CCCP) and taxol were used as positive controls for mitochondrial function and cytoskeletal stability, respectively; DMSO served as the negative control for this experiment. Cells were fixed by the direct addition of 50 uL formaldehyde in Hank's Balanced Salt Solution (HBSS) to a final concentration of 3.7%. After incubation in the fixation medium for 30 min at room temperature (293-298 K), cells were rinsed twice with HBSS and treated with cell permeabilization buffer (16 uL of 0.5% Triton X-100) for 10 min at room temperature (293-298 K) before labeling. For mitochondrial membrane potential and mitochondrial measurements, pre-fixed cells were incubated with 50 uL of MitoTracker Red CMXRos (Invitrogen) at a concentration of 250 nM for 30 min before fixation. In the remaining cases, post-fixed cells were labeled by incubation with a multiplexed mixture of primary antibodies in HBSS for 60 min at room temperature (293-298 K) to detect immunoreactivity of c-Jun (1:500), phospho-histone H3 (1:100), phospho-histone H2A.x (1:200), p53 (1:400), alpha-tubulin (1:200) and Hoechst 33342 (2 ug/mL). Cells were labeled for multiplexed imaging on two separate plates: a) Hoechst 33342, MitoTracker Red, phospho-histone H3, and alpha-tubulin, and b) Hoechst 33342, phospho-histone H2A.x, and c-Jun. A final rinse with HBSS (50 uL) was performed before analysis. The primary and secondary antibodies for the proteins were phospho-histone H3 (rabbit anti-phospho-histone H3 and FITC-donkey anti-rabbit IgG), phospho-histone H2A.x (mouse anti-phospho-histone H2A.x and FITC-donkey anti-mouse IgG), c-Jun (rabbit anti-phospho-c-Jun and Cy3-donkey anti-rabbit IgG), p53 (sheep anti-p53 and Cy5-donkey anti-sheep IgG), alpha-tubulin (mouse anti-alpha-tubulin and Cy5-donkey anti-mouse IgG). These antibodies are available as the CellCiphr HepG2 assay kit (Millipore).Digital images of each well were captured using a Cellomics ArrayScan VTI (Thermo Scientific Cellomics) (0.8 NA objective, 0.63x optical coupler, and XF-93 filter set) at 20x magnification. The images were acquired using the autofocus feature of the ArrayScan instrument, which entails the following steps. First, the camera focuses on channel 1 (Hoechst 33342), where nuclei are identified. Second, a Z offset of 1 um is used for capturing mitochondria (MitoTracker Red). […]
In the case of `O=C(O)c1ccc2c(c1)nc(C(=O)NC1CCN(C3CC3)CC1)n2Cc1cc(-c2ccc(Cl)s2)on1`, the compound was called inactive.

With `CC(C)c1nnc2ccc(-c3ocnc3-c3cc(F)ccc3F)cn12`, the outcome was inactive.

As for `CCCc1ccccc1`, the outcome was inactive.

In the case of `Nc1ccn([C@@H]2O[C@H](CO)[C@@H](O)[C@@H]2O)c(=O)n1`, the result was inactive.

Regarding `c1ccc2c(c1)-c1cccc3c1c-2cc1ccccc13`, the compound was classed as inactive.

In the case of `Cn1cc[nH]c1=S`, the call was inactive.

On to `NC(=O)NN=Cc1ccc([N+](=O)[O-])o1`, for which the compound was called inactive.

`CCCCOC(=O)c1ccccc1`: the compound was called inactive.

`c1ccc2ncccc2c1`: the result was inactive.

Take `CCCCCCOC(=O)CC(CC(=O)OCCCCCC)(OC(=O)CCC)C(=O)OCCCCCC`: the compound was called inactive.

Regarding `CCCCCCCCCCCCCCCCOS(=O)(=O)O`, the result was inactive.

Take `OCc1ccccc1`: the compound was classed as inactive.

As to `CCn1nc(C)c2c1C(=O)NCC(c1ccc(O)cc1)=N2`, the outcome was inactive.

Regarding `Cc1ncc([C@@H](CCCCCCc2ccc3c(n2)NCCC3)CC(=O)O)cn1`, the compound was classed as inactive.

With `OCCOCCOCCO`, the compound was called inactive.

Consider `CCCCCOC(C)=O`, for which the result was inactive.

In the case of `CCCCN1C(=O)[C@@H]([C@H](O)C2CCCCC2)NC(=O)C12CCN(Cc1ccc(Oc3ccc(C(=O)O)cc3)cc1)CC2`, the outcome was inactive.

Turning to `C=CN1CCCC1=O`, the result was inactive.

As to `CC[C@H](C)C(=O)O[C@H]1C[C@H](O)C=C2C=C[C@H](C)[C@H](CC[C@@H](O)C[C@@H](O)CC(=O)O)[C@H]21`, the call was inactive.

For the compound `NC(=O)N(O)[C@@H]1COc2cc(OCc3ccccc3)ccc21`, the outcome was inactive.

Consider `Cc1ccc(S(=O)(=O)NC(=O)NN2CCCCCC2)cc1`, for which the call was inactive.

Turning to `O=C(O)[C@H](O)[C@@H](O)C(=O)O`, the result was inactive.

Turning to `Cc1nc(-c2ccccn2)ncc1C(=O)Nn1cc(C)c2cc(F)ccc21`, the compound was classed as inactive.

Take `C[C@]12C=CC(=O)C=C1CC[C@H]1[C@@H]3C[C@@H](O)[C@](O)(C(=O)CO)[C@@]3(C)C[C@H](O)[C@@]12F`: the compound was called inactive.

As for `OC(CCl)CCl`, the compound was called inactive.

For the compound `O=C(NO)C1(NS(=O)(=O)c2ccc(Oc3ccc(F)cc3)cc2)CCOCC1`, the compound was classed as inactive.

Consider `O=c1[nH]cnc2c1ncn2[C@H]1CC[C@@H](CO)O1`, for which the compound was called inactive.

Turning to `CCCC(CCC)C(=O)O`, the call was inactive.

Take `C=CCc1cc(S(=O)(=O)c2ccc(O)c(CC=C)c2)ccc1O`: the call was inactive.

With `COc1cc(C(C)C)c2c(c1)S(=O)(=O)N(COc1cc(=O)n3cccc(OCCN4CCCCC4)c3n1)C2=O`, the compound was called inactive.

With `OC(Cn1cncn1)(Cn1cncn1)c1ccc(F)cc1F`, the result was inactive.

Regarding `CC(C)CC(C)O` (stereo not given), the result was inactive.

Regarding `CC(=O)c1ccccc1`, the compound was classed as inactive.

Take `CCCCCCCCN(C)C`: the compound was classed as inactive.

As for `c1ccc(C(O[C@@H]2CCCN(CCc3ccc4c(c3)OCO4)C2)c2ccccc2)cc1`, the result was inactive.

`O=S1(=O)CCCO1`: the call was inactive.

For the compound `OC[C@H]1O[C@@H]2O[C@H]3[C@H](O)[C@@H](O)[C@@H](O[C@H]4[C@H](O)[C@@H](O)[C@@H](O[C@H]5[C@H](O)[C@@H](O)[C@@H](O[C@H]6[C@H](O)[C@@H](O)[C@@H](O[C@H]7[C@H](O)[C@@H](O)[C@@H](O[C@H]1[C@H](O)[C@H]2O)O[C@@H]7CO)O[C@@H]6CO)O[C@@H]5CO)O[C@@H]4CO)O[C@@H]3CO`, the call was inactive.

Take `COCc1nnc(-c2ccc[n+]([O-])c2)n1-c1c(Cl)c(Cl)cc2[nH]c(=O)c(=O)[nH]c12`: the compound was called inactive.

For the compound `CCc1ccc(O)c(C(C)(C)C)c1`, the call was inactive.

With `COS(C)(=O)=O`, the call was inactive.
